About 79,000 compounds went through this panel and 15% of them were active in at least one assay; those are over-represented in the sample as a whole. Calls of active or inactive are those of the source. No stated cut-off is given here; in the data, active means growth inhibition above about 70%; inactive means the rest.
What was measured:
[1] = NCI Yeast Anticancer Drug Screen. Data for the rad50 strain (AID 155);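 further: 0% = growth of vehicle-only cultures of the same strain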; details: S. cerevisiae rad50 strain growth inhibition; at 50.0 µM; hits give high values
Method in brief: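 Readout: growth inhibition relative to vehicle-treated cultures. Compound exposure was carried out in a genetically defined yeast strain deficient in DNA damage repair.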

[2] = NCI Yeast Anticancer Drug Screen. Data for the mec2-1 strain (AID 157); details: S. cerevisiae mec2-1 strain, at 50.0 µM, hits give high values
Method in brief: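 Test agents were screened against the mec2-1 yeast strain, with defined DNA repair or cell cycle alteration. Growth was scored as inhibition against vehicle-only controls.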

[3] = NCI Yeast Anticancer Drug Screen. Data for the sgs1 mgt1 strain (AID 161);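 further: 0% = growth of cultures given vehicle only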; details: S. cerevisiae sgs1 mgt1 strain, at 50.0 µM, hits give high values
Method in brief: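 Inhibition of yeast growth, normalised to vehicle-treated controls, is reported for a strain bearing genetic alterations in DNA damage repair.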

[4] = NCI Yeast Anticancer Drug Screen. Data for the cln2 rad14 strain (AID 165);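 further: 0% = growth equal to vehicle treated cultures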; details: S. cerevisiae cln2 rad14 strain, at 50.0 µM, hits give high values
Method in brief: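 Growth of compound-exposed yeast (cln2 rad14 genotype) measured and expressed as inhibition relative to vehicle.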

[5] = NCI Yeast Anticancer Drug Screen. Data for the bub3 strain (AID 167); details: S. cerevisiae bub3 mutant strain, at 50.0 µM, hits give high values
Method in brief: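 Readout: yeast growth inhibition, expressed relative to vehicle-only wells. The test organism is a mutant strain from a panel with lesions in DNA repair or checkpoint genes.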

[6] = NCI Yeast Anticancer Drug Screen. Data for the mlh1 rad18 strain (AID 175); details: S. cerevisiae mlh1 rad18 strain growth inhibition; at 50.0 µM; hits give high values
Method in brief: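 In this whole-cell yeast screen, a strain with altered DNA damage repair is challenged with compound, and its growth is measured against matched vehicle-treated controls.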

Measured: growth inhibition

O=C(O)C1CCCCN1/N=C/c1ccccc1 (stereo unspecified)
inactive: [1] 15.8% | [2] 6.8% | [3] -1.65% | [4] -13.6% | [5] -30.8% | [6] 21.9%

CCCCCCNC(=O)/C(=C\c1ccc(Cl)cc1Cl)NC(=O)c1ccccc1
inactive: [1] -3.7% | [2] -17.8% | [3] -9.75% | [4] 33.1% | [5] -16.5% | [6] -9.6%

COc1ccccc1-n1nnc2c(N)nc(N)nc21
inactive: [1] 7.05% | [2] -12.2% | [3] -13.2% | [4] 4.05% | [5] -22.1% | [6] -9.25%

Cc1ccc(C=C(C(=O)O)C(=O)O)o1
inactive: [1] -21.3% | [2] -29.4% | [3] -17.6% | [4] -8.05% | [5] -13.4% | [6] -56.2%

CC12CC3C(CC1O2)C3(C)C (stereo unspecified)
inactive: [1] -30.2% | [2] -19.6% | [3] -32.8% | [4] 2.5% | [5] 1.35% | [6] -43.2%

COc1ccc(/C=C/C=C/C(=O)O)cc1OC
inactive: [1] -2.8% | [2] -9.7% | [3] -12.4% | [4] 5.85% | [5] 2.8% | [6] 15.1%

N#CC[N+]1(Cc2ccccn2)CCCC1
inactive: [1] -4.5% | [2] -2.05% | [3] -13.8% | [4] 6.4% | [5] -2.5% | [6] -7.8%

CC(C)N(C(=O)c1cccc(C(=O)N(C(C)C)C(C)C)c1)C(C)C
inactive: [1] 12.7% | [2] 2.45% | [3] 0.25% | [4] 11.3% | [5] 16.9% | [6] 33.4%

O=C(O)/C(=C/c1ccccc1[N+](=O)[O-])c1ccccc1
inactive: [1] 40.1% | [2] -16.1% | [3] 20.5% | [4] 17.5% | [5] -8.85% | [6] -12.7%

COc1ccccc1-c1nc2ccccc2c(=O)[nH]1
inactive: [1] 12.8% | [2] -25.9% | [3] -14.1% | [4] 8.5% | [5] 6.4% | [6] 2.25%

O=[N+]([O-])c1cc([N+](=O)[O-])c2ccccc2c1NS(=O)(=O)c1ccc(Br)cc1
active: [6] 70.5%
inactive: [1] 7.35% | [2] 18.9% | [3] 36.4% | [4] 0.7% | [5] 36%

Cc1ccc(C(=O)OC[C@H]2CC[C@@H](n3cc(N(C)C4CCCCC4)c(=O)[nH]c3=O)O2)cc1
inactive: [1] 2.4% | [2] -32.2% | [3] 8.7% | [4] 14.5% | [5] -2.15% | [6] 31.8%

COc1ccc(CCC2(C)OCCCO2)cc1
inactive: [1] 9.75% | [2] -0.65% | [3] -0.85% | [4] -6.75% | [5] -5.8% | [6] 17.4%

COc1cc(O)c(C(C)c2ccccc2)cc1N=O (stereo unspecified)
inactive: [1] -9.45% | [2] -11.6% | [3] -4.4% | [4] 4.15% | [5] 11.8% | [6] -6.15%

OC1COC(C2CCCO2)OC1 (stereo unspecified)
inactive: [1] 10.4% | [2] -6.2% | [3] -2.35% | [4] 1.35% | [5] -13.7% | [6] 11.8%

CC(C)CC(N)C(=O)NC(Cc1cc2ccccc2[nH]1)C(=O)O (stereo unspecified)
inactive: [1] 2.4% | [2] -6.25% | [3] 7.3% | [4] -17.9% | [5] 5.2% | [6] -0.4%

COc1nc2cc3c(cc2n2cccc12)oc1ccccc13
inactive: [1] 11.9% | [2] 7.5% | [3] -4% | [4] 12.2% | [5] -1.75% | [6] -2.65%

CSc1nc(=O)n(CCC#N)nc1SC
inactive: [1] 32.6% | [2] 21.9% | [3] 34.9% | [4] -7.65% | [5] 4.25% | [6] 12.2%

CC(=O)CSc1cc(C)c2ccccc2n1
inactive: [1] -6.6% | [2] -7.35% | [3] -11.1% | [4] -10.8% | [5] -13.1% | [6] 1.05%

CCSc1ccc(C)cc1
inactive: [1] 28.6% | [2] -3.15% | [3] -20.8% | [4] 26.5% | [5] -8.1% | [6] 12.6%

CC(=O)OCC(=O)[C@@]1(O)CC[C@H]2[C@@H]3CCC4=CC(=O)CC[C@]4(C)[C@H]3[C@@H](O)C[C@@]21C
inactive: [1] -20.6% | [2] -17.4% | [3] -3.2% | [4] -20.3% | [5] -23.1% | [6] -38.5%

CCOC(=O)CCN(CC1CC=CCC1)c1cc(O)c2c(c1O)C(=O)c1ccccc1C2=O (stereo unspecified)
inactive: [1] -70.6% | [2] -4.75% | [3] -21.5% | [4] -2.55% | [5] 2% | [6] -9.85%

C=C1CC[C@H]2C(=O)OC(c3ccoc3)C[C@]2(C)C/C=C\C=C/1C(=O)OC (stereo partly specified)
inactive: [1] -10.8% | [2] -11.7% | [3] -19.8% | [4] -6% | [5] -27.2% | [6] -22.6%

Cc1ccc2c(c1)C(=O)c1ccccc1C2=O
inactive: [1] 7.8% | [2] 1.05% | [3] 1.9% | [4] 11.9% | [5] 52% | [6] 6%

CC(=O)N1C(Nc2ccccn2)CCN1c1ccccc1 (stereo unspecified)
inactive: [1] -30.9% | [2] -45.3% | [3] -21.4% | [4] 16.6% | [5] 7.9% | [6] -23.2%

FC(F)(F)C(F)(F)C(F)(F)c1nnnn1-c1ccccc1
inactive: [1] 10.8% | [2] -0.8% | [3] -17.1% | [4] 3.3% | [5] -13.3% | [6] -17.1%

CCOC(=O)c1c(C)c(=O)cnc2c(C#N)cnn12
inactive: [1] -4.55% | [2] -6.75% | [3] -6.8% | [4] -33.2% | [5] -1.4% | [6] -8.35%

COc1cccc(N)c1
inactive: [1] 4.6% | [2] -11.8% | [3] -6.65% | [4] -2.75% | [5] -4.95% | [6] -10.2%

O=C(Oc1ccc2ccccc2c1)c1ccccc1
inactive: [1] 28.4% | [2] 4.4% | [3] 28.4% | [4] 21.9% | [5] 2.7% | [6] 10.1%

CC(CS(C)(=O)=O)S(=O)(=O)O (stereo unspecified)
inactive: [1] -6.25% | [2] -20.4% | [3] -1.35% | [4] -0.3% | [5] -14.7% | [6] -5.85%

C(=N\N1CCN(/N=C/c2ccc3ccccc3n2)CC1)/c1ccc2ccccc2n1
inactive: [1] 38.1% | [2] 13.1% | [3] 11.9% | [4] 26.5% | [5] 1.5% | [6] 32.4%

CCOC(=O)/C=C/CI
inactive: [1] 12.8% | [2] -34.5% | [3] 10.4% | [4] 8.4% | [5] 13.5% | [6] 16.2%

O=C1C(O)=C(c2ccccc2)C(=O)N1Cc1ccccc1
inactive: [1] 7.25% | [2] -4.7% | [3] 4.55% | [4] -39% | [5] 3.4% | [6] -6.6%

C[N+]([O-])(Cc1ccccc1)c1ccccc1 (stereo unspecified)
inactive: [1] -3.6% | [2] -16.3% | [3] -15.2% | [4] -20.9% | [5] -26.8% | [6] 1.75%

O=C1C2C3CCC(C3)C2C(=O)N1CCO (stereo unspecified)
inactive: [1] 3.35% | [2] 6% | [3] 7.15% | [4] 4.85% | [5] 17.9% | [6] -2.45%

COC(SC)(SC)c1cc(-c2c(Cl)cccc2Cl)no1
inactive: [1] -7.25% | [2] -7.55% | [3] -3.1% | [4] 4.3% | [5] 27.6% | [6] -4.15%

CCCCC(O)C(=O)NCCC(=O)c1ccccc1 (stereo unspecified)
inactive: [1] -7.1% | [2] 5.95% | [3] 3.45% | [4] 22.9% | [5] 14.1% | [6] 20.4%

CC(=O)OC(C)/C=C\C#N (stereo unspecified)
inactive: [1] -17.9% | [2] 14.3% | [3] 5.25% | [4] -2.65% | [5] 0.35% | [6] 37.8%

Nc1ccc(NC(=S)Nc2ccccc2)cc1
inactive: [1] -2.35% | [2] -18.3% | [3] -3.15% | [4] 2.2% | [5] -7.05% | [6] -12.7%

O=C(Nc1ccccc1)OC1OC(COC(=O)c2ccccc2)C(OC(=O)c2ccccc2)C1OS(=O)(=O)c1ccc([N+](=O)[O-])cc1 (stereo unspecified)
inactive: [1] -18.1% | [2] 0.15% | [3] -18.2% | [4] -25.6% | [5] -13.1% | [6] -15.8%

O=C(O)CCc1ccc([N+](=O)[O-])cc1Cl
inactive: [1] 5.8% | [2] 4.95% | [3] 7.3% | [4] -24.6% | [5] -17.4% | [6] -0.4%
